Pf growth 96h: Primary qHTS for delayed death inhibitors of the malarial parasite plastid, 96 hour incubation; P. falciparum luciferase reporter growth, 96 h; Potency, µM (top dose mostly 28.7 µM), for the others: top-dose activity change, negative = inhibition, hits mostly inhibitors; 320,000 tested, 6.9% active; AID 504834, 2011
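Parasite growth measured via integrated firefly luciferase reporter in P. falciparum. Infected erythrocytes at 2% hematocrit, 0.05% parasitemia final were treated 96 hours at 37 C under 5% CO2, and luminescence was read.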
Pf growth 48h: Primary qHTS for delayed death inhibitors of the malarial parasite plastid, 48 hour incubation | P. falciparum luciferase growth in erythrocytes, 48 h | Potency, µM (highest dose often 28.7 µM), inactives show at the highest dose activity change, negative = inhibition, hits mostly inhibitors | 310,000 tested, 5.9% active | AID 504832, 2011
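Luminescence readout; reporter = integrated firefly luciferase in P. falciparum. RBC culture at 2% hematocrit, 0.1% parasitemia final, 37 C/5% CO2; decreased signal taken as growth inhibition.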
AMA1-RON2 inh: qHTS for Inhibitors of AMA1-RON; Towards Development of Antimalarial Drug Lead: Primary Screen; Potency, µM (doses to about 58.2 µM), without a hit: top-dose activity change, negative = inhibition, hits mostly inhibitors; AID 720542, 2013; Plasmodium falciparum AMA1 (3D7) - RON2 peptide interaction; AlphaScreen AMA1-biotinylated RON2 peptide binding; 360,000 tested, 0.2% active;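 note: 0% = vehicle wells and -100% = peptide control; nearly all actives have a fitted effect of over 45% in size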
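AMA1 (3D7) with his tag at 25 nM final met compounds first, then biotinylated RON2 peptide at 25 nM; detection used donor plus acceptor beads, 10 µg/mL apiece, read by AlphaScreen after 30 min at room temperature.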
VACV mCherry inh: qHTS for Stage-Specific Inhibitors of Vaccinia Orthopoxvirus: mCherry Reporter Primary qHTS. Vaccinia virus mCherry reporter infection, fluorescence. 310,000 tested, 0.63% active. Potency, µM (doses to about 36.5 µM), without a hit: top-dose activity change, negative = inhibition, usual class: inhibitors; calls by dose curve; tested in A549 cells; note: nearly all actives have a fitted effect of over 35% in size
Vaccinia Venus: qHTS for Stage-Specific Inhibitors of Vaccinia Orthopoxvirus: Venus Reporter Primary qHTS; Vaccinia virus Venus reporter expression, fluorescence; Potency, µM (top dose mostly 36.5 µM), for inactives: at the highest dose activity change, negative = inhibition, usual class: inhibitors; 330,000 tested, 0.46% active; AID 720580, 2013; calls by dose curve; tested in A549 cells; note: nearly all actives have a fitted effect of over 30% in size
Starred values were filed as active, the others as inactive; i = inactive; ? = inconclusive; nt = no result shown; ! = a repeat was not active; [ ] = remark or other dose. An excerpt weighted towards active compounds, which were near 8.7% of everything screened. Unless noted, calls come from the whole dose curve; as a rule, active = well fitted curve in the direction sought with a large enough effect; inconclusive = small, poorly fitted or top-dose-only effect, or another doubt; inactive = no such curve, though single readings can be large; an effect the other way counts as inactive or inconclusive. Unless noted, % is set by controls: 0 for no effect and ±100 for the full control effect; potency is the fitted concentration of half-maximal effect.

SMILES	Pf growth 96h	Pf growth 48h	AMA1-RON2 inh	VACV mCherry inh	Vaccinia Venus
COc1cccc(CNC(=O)C(NS(=O)(=O)c2cccs2)C(C)C)c1 (configuration not stated)	nt	nt	nt	-10%	1%
CCOCC(=O)Nc1nc2ccccc2s1	15µM*	433%	-1%	-9%	-6%
C#CCOCCOCCOCCNc1nc(N2CCN(C(=O)CCCCCCCCCCNC(=O)[C@H](CCCCN)n3cc(C[C@@H](C)CC)nn3)CC2)nc(N2CCN(C(=O)CCCCCCCCCCNC(=O)[C@@H]([C@H](C)O)n3cc(C)nn3)CC2)n1	0.37µM*	2.1µM*	?	11µM*	7.9µM*
Cc1cc(C)nc(SCCn2c(N3CCC(C)CC3)nc3c2c(=O)n(C)c(=O)n3C)n1	2.3µM*	42%	nt	nt	nt
COc1ccccc1CNCc1ccc(OC)c2ccccc12	nt	nt	-13%	-28%	-14%
CC(Oc1ccccc1)C(=O)N[C@@H]1C(=O)N2C(C(=O)OCC3CCCCC3)C(C)(C)S[C@H]12 (some centres not stated)	nt	nt	nt	i	-9%
O=P(OC1CCCCC1)(OC1CCCCC1)C(O)c1ccc(Cl)cc1Cl (configuration not stated)	nt	1.9µM*	-12%	nt	nt
CN(C)S(=O)(=O)c1ccc(NC(=O)c2cc3ccccc3o2)cc1	13µM*	-12%	5%	nt	nt
O=C1CCCC2=C1C(c1ccccc1)C1C(=O)c3ccccc3C1=N2 (configuration not stated)	-8%	-24%	?	?	?
Cc1ccccc1N(CC(=O)NCCc1ccccc1)C(=O)c1ccc(N2CCCC2)nc1	?	10µM*	-10%	-24%	-17%
O=C(C1CCN(S(=O)(=O)c2ccc(F)cc2)CC1)N1CC=C(c2ccccc2)CC1	-5%	10µM*	2%	nt	nt
CN1[C@@H](CC(=O)c2ccccc2)CCC[C@H]1C[C@H](O)c1ccccc1	17µM*!	13µM*	0%	-4%	-20%
CCCSc1nc2c(cnn2-c2ccc(C)cc2)c(=O)[nH]1	38%	9%	5%	?	28µM*
COc1ccc2cc(CNc3ccc(C)cc3)c(=O)n(CC(=O)Nc3cccc(C(F)(F)F)c3)c2c1	nt	nt	nt	-2%	-3%
Cc1ccc(NC(=O)Cn2nnnc2-c2ccccc2N)cc1	nt	nt	nt	-5%	-16%
CC1CCN(c2ccc(-c3cccc(NS(=O)(=O)c4cccs4)c3)nn2)CC1	nt	nt	nt	-10%	-11%
CCc1cc(Cn2nc(-c3ccccc3)cc2C(=O)NCc2cccs2)on1	5.9µM*	15µM*	24%	-23%	?
Cc1cccc(NC(=O)C(=O)NCC(c2cccnc2)N2CCc3ccccc32)c1C (configuration not stated)	nt	nt	nt	-22%	-16%
Cc1cc(-c2nc3ncccc3o2)ccc1NC(=O)c1ccc(Cl)cc1	nt	nt	nt	-17%	-3%
Cc1ccc(S(=O)(=O)CCC(=O)Nc2ccc(OC(F)(F)F)cc2)cc1	nt	nt	nt	-9%	-4%
COc1ccc(CCn2c(C)ccc2C)cc1OC	8.3µM*	5.2µM*	nt	nt	nt
C(=C\c1nccc2c1[nH]c1ccccc12)/c1ccccc1	2.6µM*	1.9µM*	53%	-24%	?
O=C(N/N=C/c1ccc[nH]1)c1ccc(O)cc1	10µM*	67%	22%	i	-5%
COc1ccc(NC(=O)c2cccs2)cn1	102%	18%	-8%	-14%	7%
COc1ccc(C(C(=O)NCC2CCCO2)N(C(=O)CNC(=O)c2ccco2)c2cc(C)cc(C)c2)cc1OC (configuration not stated)	3%	0%	2%	2%	-9%
SMILES	Pf growth 96h	Pf growth 48h	AMA1-RON2 inh	VACV mCherry inh	Vaccinia Venus
CCc1ccc(C(=O)CC2(O)C(=O)N(CCc3ccccc3)c3ccc(Cl)cc32)cc1 (configuration not stated)	nt	nt	nt	-27%	-29%
CCN(C(=O)Cn1c(C(=O)OC)cc2oc3ccccc3c21)c1cccc(C)c1	nt	nt	nt	-14%	3%
COc1ccc(S(=O)(=O)N2CCC(C(=O)N3CCN(c4ccccc4OC)CC3)CC2)cc1	-5%	13µM*	0%	nt	?
Cc1ccc(-n2ncc3c(N4CCN(c5ccccc5)CC4)ncnc32)c(C)c1	?	12µM*	4%	nt	nt
CC1=C(c2ccc(C)cc2)S(=O)(=O)NC1=NCc1cccc(F)c1	nt	nt	nt	-23%	-25%
COc1ccc(S(=O)(=O)CCC(=O)N2CCN(c3ccc(C(C)=O)cc3)CC2)cc1	8.3µM*	-11%	16%	?	-21%
Cc1ccccc1CCNC(=O)c1ccc(Cn2c(=O)c3cccn3c3cccnc32)cc1	nt	nt	nt	?	-26%
Cc1cccc(-n2c(Cc3ccccc3)nnc2SCC(=O)N2CCOCC2)c1	4.1µM*	nt	0%	-21%	-15%
Cc1ccccc1-c1nc(P(=O)(c2ccccc2)c2ccccc2)c(N2CCOCC2)o1	?	15µM*	-15%	nt	nt
COc1cc(CNCCO)cc(Cl)c1OCc1ccc(Cl)cc1Cl	-2%	10µM*	-15%	?	?
COc1ccc(N=Cc2ccc(-c3ccccc3)o2)cc1	12µM*	9%	?	-9%	6%
N#Cc1cc2ccccc2nc1SCC(=O)Nc1ccc(S(=O)(=O)N2CCCC2)cc1	?	9.3µM*	-1%	-26%	-10%
COc1cc(/C=C/C(=O)N2CCN(CC(O)COc3ccccc3)CC2)cc(OC)c1OC (configuration not stated)	4.1µM*	?	-4%	nt	-10%
Cc1nc2nc(CNC(=O)OC(C)(C)C)nn2c(C)c1CCC(=O)NCc1ccc(F)cc1	nt	nt	nt	-8%	-6%
CCOC(=O)c1c(NC(=O)/C=C/C(=O)O)sc(C)c1-c1ccc(C(C)(C)C)cc1	31%[5.75 µM]	1.7µM*	-5%	?	?
Cc1ccc(C(=O)OCn2nnc3ccccc3c2=O)cc1[N+](=O)[O-]	2.6µM*	14%	2%	nt	nt
O=c1[nH]c(C2CCN(S(=O)(=O)c3ccc([N+](=O)[O-])cc3)CC2)nc2c1nnn2Cc1ccccc1	0.15µM*	5.2µM*	-6%	i	-7%
O=C(CN1Cc2ccccc2OC(c2ccsc2)C1)NCc1ccc2c(c1)OCO2 (configuration not stated)	nt	nt	nt	-14%	-5%
Cc1ccc(C(=O)N/N=C\c2ccc([N+](=O)[O-])s2)cn1	0.33µM*	4.1µM*	16%	-3%	-26%
CCc1cc2c(CN3CCN(C)CC3)cc(=O)oc2cc1O	nt	?	-15%	-14%	-10%
CCOc1cc(CNCCO)cc(Br)c1OCc1ccccc1	0%	?	20%	?	?

Screening data deposited in PubChem by National Center for Advancing Translational Sciences (NCATS).
